About 2,100 (0.66%) of roughly 320,000 compounds were called active.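 Rule for the calls: active = inhibition above the mean inhibition of all tested compounds plus 3 SD, set per campaign (cut at about 40% in these data); inactive = the rest.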 The list comes from a sample in which actives are over-represented; it also holds similar structures and randomly drawn compounds.

The target of this assay is Induced myeloid leukemia cell differentiation protein Mcl-1 (Homo sapiens) (UniProt Q07820). Put plainly: inhibitors of MCL1 binding to BIM-BH3, primary screen, biochemical, fluorescence polarization (AID 2057).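 Note: 0% = DMSO wells and 100% = unlabeled Bim-BH3 peptide control; higher means more loss of mP so more displacement of Bim peptide.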 The note with it: GST-MCL1 / FITC-Bim-BH3 fluorescence polarization; at 10.9 µM; hits give high values.
Chain of Induced myeloid leukemia cell differentiation protein Mcl-1 (Homo sapiens) (Q07820 whole entry, looked up): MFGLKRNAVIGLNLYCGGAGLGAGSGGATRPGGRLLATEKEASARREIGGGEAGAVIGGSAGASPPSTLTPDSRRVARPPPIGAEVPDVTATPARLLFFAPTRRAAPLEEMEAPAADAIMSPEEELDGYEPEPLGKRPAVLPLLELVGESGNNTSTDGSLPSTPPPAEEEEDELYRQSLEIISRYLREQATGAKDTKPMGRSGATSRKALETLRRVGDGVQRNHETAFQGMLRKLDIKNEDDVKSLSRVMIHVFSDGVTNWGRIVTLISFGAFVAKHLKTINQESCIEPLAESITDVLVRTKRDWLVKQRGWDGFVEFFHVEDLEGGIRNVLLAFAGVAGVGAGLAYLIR
As to `COc1ccc2ccccc2c1CNCc1ccccn1`, the inhibition is 4.21% (inactive).
On to `CCCc1nc2c(c(=O)c3ccccc3n2C)c(=O)n1C1CCCCCC1`, for which the inhibition is -7.58% (inactive).
For the compound `COC(=O)c1ccc2c(c1)S(=O)(=O)NC(=NCCCN1CCOCC1)S2`, the inhibition is -0.08% (inactive).
In the case of `COC(=O)c1ccccc1NC(=O)CSc1nc2c(c(=O)[nH]1)CCC2` it was 0.89% (inactive); in that of `Cc1cc(C)c[n+](-c2nc3ccccc3nc2[N-]S(=O)(=O)c2cccs2)c1`, 3.38% (inactive); in that of `N#CC1=C(N)C(C#N)(C#N)[C@H](c2ccsc2)[C@H]2COCC=C12`, 32.7% (inactive).
As to `Cc1c(CC(=O)N2CCN(C(=O)C3COc4ccccc4O3)CC2)c(=O)oc2c(O)c(O)ccc12` (configuration not stated), the inhibition is 57.5% (active).
For `O=C1c2ccccc2C(=O)N1c1cccc2ccccc12`, the inhibition was 2.1% (inactive).
Turning to `Cc1cc(O)c(Sc2ccccc2)c(=O)o1`, the inhibition is 2.06% (inactive).
Consider `COc1ccccc1N1CCN(C(=O)c2cc(=O)c3cc(C)cc(C)c3o2)CC1`, for which the inhibition is 0.82% (inactive).
To `CC(C)CCN1CCN(Cc2cn[nH]c2C2CCCCC2)CC1CCO` (configuration not stated) belongs -6.25% (inactive).
As for `COc1ccccc1NC(=O)C[n+]1ccccc1`, the inhibition is -1.7% (inactive).
On to `O=C(CN1CCN(c2ccccc2O)CC1)NC(=O)NCc1ccccc1`, for which the inhibition is 5.09% (inactive).
Turning to `O=C(NCCC1CCCCN1S(=O)(=O)c1ccc(Cl)cc1)C(=O)NCc1ccco1` (configuration not stated), the inhibition is 9.57% (inactive).
For `O=S(=O)([N-]c1nc2ccccc2nc1-[n+]1ccc(Cc2ccccc2)cc1)c1ccc(Br)s1`, the inhibition is 87.1% (active).
Take `COc1cccc(-c2nc(CS(=O)CC(=O)NCc3ccc(F)cc3)c(C)o2)c1` (configuration not stated): the inhibition was 0.44% (inactive).
`O=C(COC(=O)c1ccccc1C(=O)N1CCN(c2ccccc2)CC1)NCc1ccccc1`: the inhibition is 51.8% (active).
For the compound `Cc1[nH]c2ccccc2c1CCN(Cc1cccs1)C(=S)NC(C)(C)C`, the inhibition is 7.74% (inactive).
Take `Cc1c(Nc2cc(N3CCCC(C)C3)c3nonc3c2[N+](=O)[O-])c(=O)n(-c2ccccc2)n1C` (configuration not stated): the inhibition is -0.42% (inactive).
Turning to `Oc1ccc2ccccc2c1N=Nc1nccs1`, the inhibition is 61.4% (active).
Take `CCOc1ccc(C2=CC(c3ccccc3)n3ncnc3N2)cc1` (configuration not stated): the inhibition was 6.81% (inactive).
In the case of `O=C(CSc1ncccn1)N1CCCC1` it was 9.67% (inactive); in that of `c1ccc(CSc2nnc(-c3ccco3)c(-c3ccco3)n2)cc1`, 82.3% (active).
To `Cc1cc(OCc2cc(C(=O)NCc3cc(C(C)C)no3)no2)cc(C)c1Cl` belongs 6.88% (inactive).
In the case of `Cc1nc2cc(S(=O)(=O)C(F)(F)F)ccc2s1`, the inhibition was -1.41% (inactive).
`CN(C(=O)COC(=O)c1cc(=O)[nH]c2ccccc12)C1CCCCC1`: the inhibition is 1.49% (inactive).
In the case of `COc1cccc(NC(=S)N(CCc2c(C)[nH]c3ccccc23)Cc2ccco2)c1` it was 4.2% (inactive); in that of `CCOc1ccc(NC(=O)CCCCCN2C(=O)[C@@H]3Cc4ccccc4CN3C2=O)cc1`, 6.32% (inactive).
On to `CCOc1ccc(N2CC(C(=O)NCCN3C(=O)S/C(=C\c4cccnc4)C3=O)CC2=O)cc1` (configuration not stated), for which the inhibition was -2.41% (inactive).
Turning to `CN(C)c1ccc(Nc2c3c4c(cccc4n(C)c2=O)C(=O)c2ccccc2-3)cc1`, the inhibition was 55.2% (active).
Turning to `COc1ccccc1-c1oc2ccccc2c1C#CCCCCO`, the inhibition was -3.18% (inactive).
As for `N/C(=N\OC(=O)CCc1ccccc1)c1cccnc1`, the inhibition is 4.17% (inactive).
Consider `CN(C(=O)COC(=O)CNC(=O)C12CC3CC(CC(C3)C1)C2)c1ccccc1`, for which the inhibition was -5.29% (inactive).
Take `COC(=O)CCCC1=CC2=CC(=O)C(C)(OC(=O)c3cccs3)C(=O)C2=CN1CC(C)C` (configuration not stated): the inhibition was 14.8% (inactive).
In the case of `CN1C(=O)/C(=C\c2cc(Br)cs2)c2ccccc21`, the inhibition is -0.58% (inactive).
Turning to `CCN(CC)CCNC(=O)c1sc2ncn(CC(=O)Nc3ccc(C)c(Cl)c3)c(=O)c2c1C`, the inhibition was -4.53% (inactive).
In the case of `Cc1nnc(NC(=O)/C=C/c2ccco2)s1`, the inhibition is 53.5% (active).
In the case of `Cc1ccc(C(=O)NC2CCCC(C)C2C)cc1S(=O)(=O)N1CCCCC1` (configuration not stated) it was -1.76% (inactive); in that of `Cc1cc(-c2csc(N)n2)c(C)n1Cc1ccccc1`, 6.96% (inactive); in that of `CCCOc1ccc(Cl)cc1Nc1nc(NCCO)nc(N2CCCC2)n1`, 3.82% (inactive).
Regarding `Cc1ccc(/C=C(\C#N)C(=O)Nc2cccc3ncccc23)o1`, the inhibition is 138% (active).
On to `CC(=O)N(CC(O)CO)c1c(I)c(C(=O)NCC(O)CO)c(I)c(C(=O)NCC(O)CO)c1I` (configuration not stated), for which the inhibition was -0.91% (inactive).
Consider `COc1ccc(CC(=O)Nc2c3c(nn2-c2cccc(Cl)c2)CS(=O)C3)cc1` (configuration not stated), for which the inhibition is -2.25% (inactive).
For the compound `COc1ccc(NC(=O)C(=O)NCC(c2ccco2)N2CCc3ccccc3C2)cc1` (configuration not stated), the inhibition was 2.73% (inactive).
`O=C(CNC(=O)Cc1ccccc1)N=Nc1c(O)[nH]c2ccc(Br)cc12`: the inhibition was 4.04% (inactive).
`Cc1ccnc(NC(=O)CNC(=O)c2ccccc2)c1`: the inhibition was 6.08% (inactive).
With `Cc1nn(C)c(Oc2ccccc2)c1CCNS(=O)(=O)c1ccc(F)cc1`, the inhibition is 2.92% (inactive).
To `CCOC(=O)c1cc2n(c1N)-c1ccccc1C2=O` belongs 153% (active).
In the case of `COc1cc(/C=N\Nc2ccc([N+](=O)[O-])cn2)ccc1OCC(=O)O`, the inhibition was -10.5% (inactive).
Regarding `O=C(CCCn1c(SCC(=O)c2ccc(F)cc2)nc2ccccc2c1=O)NCc1ccco1`, the inhibition was 2.72% (inactive).
As to `CN1c2ccc(C=O)c3c(C=O)ccc(c23)N(C)C1(C)C`, the inhibition was 167% (active).
In the case of `O=C(O)c1ccc2c3c(cccc13)C(=O)N(OS(=O)(=O)c1ccccc1)C2=O` it was -8.23% (inactive); in that of `Cc1ccc(OCC(=O)c2cc(C)n(Cc3ccco3)c2C)c([N+](=O)[O-])n1`, -1.45% (inactive).
On to `Cc1ccc(NS(=O)(=O)c2ccc(F)cc2)nc1`, for which the inhibition was 1.22% (inactive).
To `Cc1ccc(NC(=O)c2cc(-c3ccc(C)o3)nc3ccccc23)nc1` belongs 56.2% (active); to `CC1CCc2sc(C(=O)NCC(c3ccco3)N3CCCCC3)cc2C1` (configuration not stated), -3.03% (inactive).
Consider `O=C(CCNC(=O)C1CCN(S(=O)(=O)c2ccccc2)CC1)NC1CC1`, for which the inhibition is 1.06% (inactive).
To `CC(OC(=O)c1ccc2noc(-c3ccccc3)c2c1)C(N)=O` (configuration not stated) belongs -8.19% (inactive); to `Cc1nn(-c2cc(Cl)ccc2N)c(=O)c2ccccc12`, 0.14% (inactive); to `OCC1(Cc2ccccc2C(F)(F)F)CCN(Cc2ccncc2)CC1`, 4.27% (inactive).
Turning to `O=C1c2ccccc2C(=O)N1CCC(O)C[N+](=O)[O-]` (configuration not stated), the inhibition was 0.99% (inactive).
To `CCOc1ccc(C2C3=C(CCCC3=O)N(CC(=O)O)C3=C2C(=O)CCC3)cc1` belongs 17.6% (inactive).
For `CC(CC(=O)N1CCN(c2ccccc2)CC1)S(=O)(=O)c1ccc2c(c1)NC(=O)CS2` (configuration not stated), the inhibition is -2.69% (inactive).
On to `Cc1cc(-c2nnc(SCC(=O)Nc3ccc(S(N)(=O)=O)cc3)n2N)n[nH]1`, for which the inhibition was -7.81% (inactive).
Turning to `O=C(OCc1cc(Cl)ccc1OC(F)F)c1cccnc1`, the inhibition was -0.26% (inactive).
As for `Cc1ccc(C(O)P(=O)(OC(C)C)c2ccc(N(C)C)cc2)cc1` (configuration not stated), the inhibition is -0.54% (inactive).
To `Cc1ccc(S(=O)(=O)N[C@@H](Cc2ccccc2)C(=O)N2CCC(C(=O)N[C@H](C(=O)O)C(C)O)CC2)cc1` (some centres not stated) belongs -6.49% (inactive).
In the case of `COCCN(CCOC)c1nc(N)c2c(N)nc3c(c2c1C#N)CC(=O)N3Cc1ccc(Cl)cc1` it was 56.7% (active); in that of `O=C(C1CCC1)N1CCN(S(=O)(=O)c2ccc([N+](=O)[O-])cc2)CC1`, -7.38% (inactive).
To `Cc1cccc(C)c1Nc1c(-c2ccccc2O)nc2ncccn12` belongs 0.37% (inactive); to `CCOC(=O)N1CCN(Cc2nnc(-c3ccccc3Cl)o2)CC1`, 2.02% (inactive).
Turning to `CSc1c(SCc2ccccc2)cnn(Cc2ccccc2)c1=O`, the inhibition is 181% (active).
Consider `Cc1coc2c(O)cc3c(c12)OC1(N2CCCCC2)C(=O)NCCCC31` (configuration not stated), for which the inhibition was 48.6% (active).
In the case of `COc1ccc(C2C3=C(CCCC3=O)N(CC(=O)O)C3=C2C(=O)CCC3)cc1` it was 8.95% (inactive); in that of `Cc1cc(C)cc(OCC(=O)Nc2ccc(N3CCOCC3)cc2N2CCOCC2)c1`, 1.14% (inactive); in that of `COc1ccc(CN2C(=O)C(C)S/C2=N/N=C/c2ccco2)cc1` (configuration not stated), 4.92% (inactive).
Regarding `CC(C)(C)NC(=O)COC(=O)c1cc(Br)ccc1Cl`, the inhibition was -2.96% (inactive).
To `CN(C)N=Nc1ccc2nc[nH]c2c1` belongs 2.69% (inactive).
With `COC(=O)CCCC1=CC2=CC(=O)C(C)(OC(=O)c3cccs3)C(=O)C2=CN1CC1CC1` (configuration not stated), the inhibition was 17.1% (inactive).
Consider `O=C1Nc2ccccc2/C1=C/c1ccnc2ccccc12`, for which the inhibition is 4.28% (inactive).
For the compound `CC1(NC(=O)CCS(=O)(=O)c2ccc(Cl)cc2)CCS(=O)(=O)C1` (configuration not stated), the inhibition was -1.26% (inactive).
To `CC/C(C)=N/Nc1nc2sc3c(c2c(=O)[nH]1)CC(C)(C)OC3` belongs 85% (active).
In the case of `COc1cc2c(cc1OC)C(C)N(S(=O)(=O)c1cnc(Cl)c(Cl)c1)CC2` (configuration not stated), the inhibition is 0.66% (inactive).
As for `O=[N+]([O-])c1cc(Cl)cc(/C=N/NC(=S)Nc2cc(S(=O)(=O)N3CCOCC3)ccc2Cl)c1O`, the inhibition is 52.5% (active).
In the case of `CC1(C)NC(=O)N(CC(=O)Nc2cc(C(F)(F)F)cc(C(F)(F)F)c2)C1=O` it was -2.94% (inactive).
Take `O=C(COC(=O)C1CCN(S(=O)(=O)c2ccc3c(c2)OCCO3)CC1)Nc1ccccc1OC(F)F`: the inhibition was 0.49% (inactive).
Take `CCn1c(SCc2ccccc2)nc2cc(OC)c(OC)cc2c1=O`: the inhibition was 3.42% (inactive).
Turning to `Cn1cnnc1SCc1nnc(-c2ccccc2Br)o1`, the inhibition was 5.99% (inactive).
For the compound `Cc1cc(N2C(=O)C(O)=C(C(=O)c3ccc(C)o3)C2c2ccc(OCc3ccccc3)cc2)no1` (configuration not stated), the inhibition was 10.4% (inactive).
Consider `CC[C@]1(O)C[C@@H]2CN(CCc3c([nH]c4ccccc34)[C@@](C(=O)OC)(c3cc4c(cc3OC)N(C)[C@H]3[C@@](O)(C(=O)OC)[C@H](OC(C)=O)[C@]5(CC)C=CCN6CC[C@]43[C@@H]65)C2)C1`, for which the inhibition was 119% (active).
For `CCCC1=Nc2cc(C(=O)NCc3ccco3)ccc2Sc2ccccc21`, the inhibition is -1.97% (inactive).
In the case of `C=C1c2c(Cl)ccc(O)c2C(O)=C2C(=O)[C@]3(O)C(O)=C(C(N)=O)C(=O)[C@@H](N(C)C)[C@@H]3[C@@H](O)C12` (some centres not stated) it was 87.2% (active).

The values are drawn from PubChem BioAssay AID2057 (The Scripps Research Institute Molecular Screening Center, 2009).
